Sampled rows, rich in hits. Any-hit rate of the full collection: about 5%.
SENP8 block-1 – SENP8 protease inhibitors, primary screen, biochemical, luminescence; inhibition, % at 10 µM; 330,000 compounds, 1.2% hits; Sentrin-specific protease 8 (Homo sapiens), Q96LD8; AID 2540, 2010; purified SENP8, Z-RLRGG-aminoluciferin cleavage; in the data active means inhibition above about 50%
SENP7 inh – SENP7 protease inhibitors, primary screen, biochemical, luminescence, uHTS; inhibition, % at 5 µM; 330,000 compounds, 1.5% hits; recombinant SENP7, Z-RLRGG-aminoluciferin luminescence, 40 min; AID 434973, 2010;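 active means inhibition above about 50% at the single test dose, limit read from the data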;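 further: plate controls were DMSO with enzyme for no effect and no enzyme buffer wells for full effect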
Target sequence (Q9BQF6 706-1050 limits assumed): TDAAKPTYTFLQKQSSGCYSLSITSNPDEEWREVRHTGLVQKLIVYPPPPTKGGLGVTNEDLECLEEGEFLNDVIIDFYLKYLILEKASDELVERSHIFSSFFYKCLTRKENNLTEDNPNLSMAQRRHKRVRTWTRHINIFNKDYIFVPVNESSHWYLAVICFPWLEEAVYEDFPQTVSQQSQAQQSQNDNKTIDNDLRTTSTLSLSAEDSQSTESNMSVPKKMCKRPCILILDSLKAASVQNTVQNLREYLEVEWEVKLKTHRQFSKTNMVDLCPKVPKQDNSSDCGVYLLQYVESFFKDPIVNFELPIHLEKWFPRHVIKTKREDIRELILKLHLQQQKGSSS
AHR act – AHR activators, primary screen, cell-based, luminescence, luciferase reporter, human. Aryl hydrocarbon receptor (Homo sapiens), P35869. AHR-responsive luciferase reporter cells. activation, % at 5 µM. 320,000 compounds, 2.5% hits. AID 2796, 2010; in the data active means activation above about 47%;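 further: 0% = vehicle wells and 100% = reference agonist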
SENP6 block – SENP6 protease inhibitors, primary screen, biochemical, luminescence, uHTS. 330,000 compounds, 1.8% hits. Sentrin-specific protease 6 (Homo sapiens), Q9GZR1. Recombinant SENP6 catalytic domain, aminoluciferin luminescence. inhibition, % at 10 µM;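 active means inhibition above about 50% at the single tested dose, limit read from the data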;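 further: plate controls were DMSO wells with enzyme for no effect and DMSO wells lacking enzyme for full effect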
EBI2 block – EBI2 receptor antagonists, beta-arrestin recruitment, primary screen, cell-based, luminescence, 7a,25-OHC stimulation, uHTS | G-protein coupled receptor 183 (Homo sapiens), P32249 | 7a,25-OHC stimulated | inhibition, % at 5 µM | 360,000 compounds, 0.81% hits; in the data active means inhibition above about 38%;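 further: enzyme fragment complementation signal reports receptor beta-arrestin coupling in cells; 0% = agonist plus DMSO wells and 100% = wells without agonist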
SENP8 block-2 – human SENP8 protease inhibitors, primary screen, biochemical, fluorescence, Nedd8 protein substrate, uHTS. inhibition, % at 20 µM. 360,000 compounds, 0.64% hits. Sentrin-specific protease 8 (Homo sapiens), Q96LD8. AID 602440, 2012. recombinant SENP8; in the data active means inhibition mostly above about 40%, no sharp cut-off; inactive means mostly below about 27%
AHR act cf – AHR activators, confirmation, cell-based, luminescence, luciferase reporter, human; activation, % at 9 µM; 2,300 compounds, 87% hits; human cells, AHR-responsive luciferase reporter; shares compounds with AHR act; in the data active means activation above about 49%;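 further: HepG2 hepatoma cells carrying a DRE-driven firefly luciferase reporter; 0% = vehicle wells and 100% = reference agonist wells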
PXR act counter – human PXR activators, counter-screen for AHR activator project, cell-based, luciferase luminescence. activation, % at 11.6 µM. AID 434939, 2010. 2,300 compounds, 88% hits. cell-based PXR reporter. shares compounds with AHR act; in the data active means activation above about 11%;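 further: human hepatoma DPX-2 cells expressing full-length human PXR; 0% = DMSO and 100% = reference agonist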
SENP8 conf – SENP8 protease inhibitors, retest, confirmation, biochemical, luminescence, single concentration; AID 488912, 2010; Recombinant SENP8, Z-RLRGG-aminoluciferin luminescence, 60 min; 6,200 compounds, 40% hits; inhibition, % at 12.5 µM; shares compounds with SENP7 inh;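 active means mean inhibition across replicates above about 50%, limit read from the data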
SENP6 conf – SENP6 protease inhibitors, confirmation, biochemical, luminescence, single concentration; recombinant SENP6, Z-RLRGG-aminoluciferin luminescence; 6,200 compounds, 58% hits; inhibition, % at 12.5 µM; shares compounds with SENP7 inh
SENP7 confirm – SENP7 protease inhibitors, retest, confirmation, biochemical, luminescence, single concentration | recombinant SENP7, Z-RLRGG-aminoluciferin luminescence, 40 min | inhibition, % at 12.5 µM | 6,200 compounds, 69% hits | shares compounds with SENP7 inh
Casp3 SENP sel – caspase-3 protease inhibitors, confirmation, selectivity assay for SENP inhibitor project, biochemical, single concentration; shares compounds with SENP7 inh; purified caspase-3, Z-DEVD-aminoluciferin luminescence, 60 min; inhibition, % at 12.5 µM; 6,200 compounds, 60% hits;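 active means mean inhibition above about 50%, limit read from the data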;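 further: plate controls were enzyme with DMSO for no effect and wells without caspase-3 for full effect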
Target sequence (P42574 28-227 limits assumed): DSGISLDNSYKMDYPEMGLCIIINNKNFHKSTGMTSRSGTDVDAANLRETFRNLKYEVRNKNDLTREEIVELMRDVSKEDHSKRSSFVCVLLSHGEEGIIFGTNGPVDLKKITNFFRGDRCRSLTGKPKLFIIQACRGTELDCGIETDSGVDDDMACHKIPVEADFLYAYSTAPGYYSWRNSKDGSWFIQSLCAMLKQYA
Luc interf – luminescence interference (SENP counter-screen). shares compounds with SENP7 inh. Pre-incubated SENP8/Z-RLRGG-aminoluciferin, luciferase luminescence interference. inhibition, % at 12.5 µM. 6,200 compounds, 39% hits. AID 488919;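 active means mean inhibition above about 50% when retested at one dose, limit read from the data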;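 further: plate controls were DMSO wells with completed reaction for no effect and substrate without enzyme for full effect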
Starred values were filed as active, the others as inactive; i = inactive; nt = not tested or not shown.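 How the source made its calls, unless noted: active means mean inhibition above about 50% in the one-dose retest (limit read from the data); inactive means the rest.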

SMILES	SENP8 block-1	SENP7 inh	AHR act	SENP6 block	EBI2 block	SENP8 block-2	AHR act cf	PXR act counter	SENP8 conf	SENP6 conf	SENP7 confirm	Casp3 SENP sel	Luc interf
CC(=O)Nc1ccc2nc(NC(=O)c3ccco3)sc2c1	34	66*	119*	68*	-10	-373	66*	18*	57*	54*	86*	84*	22
Cc1c(N=Cc2nc3ccccc3[nH]2)c(=O)n(-c2ccccc2)n1C	16	1	24	-5	-13	22	nt	nt	nt	nt	nt	nt	nt
CCOc1ccc2oc(C(=O)Nc3ccc4c(c3)OCO4)c(C)c2c1	65*	62*	83*	73*	4	-31	38	25*	63*	4	86*	53*	38
Fc1cccc(NC(=S)Nc2cccc3ccccc23)c1	28	29	82*	57*	-3	-393	62*	100*	-22	-16	-9	-11	-5
Cc1cccc2c1-c1sc(C(=O)Nc3nccs3)cc1CO2	-1	67*	149*	40	11	-399	110*	22*	8	12	20	13	10
CN(C(=O)c1cc([N+](=O)[O-])ccc1NCc1cccnc1)c1ccccc1	5	2	80*	5	1	20	72*	88*	nt	nt	nt	nt	nt
O=C(c1ccco1)N1N=C(c2ccco2)CC1c1ccc(Cl)cc1Cl (stereo unspecified)	3	12	0	-2	-1	-30	nt	nt	nt	nt	nt	nt	nt
COc1ccc(Nc2ccnc(Nc3ccc(OC)cc3)n2)cc1	-20	-2	83*	-5	20	-3	62*	37*	nt	nt	nt	nt	nt
COc1ccc(C2=NN(C(C#N)c3ccc(OC)c(OC)c3)C(c3ccccc3)C2)cc1 (stereo unspecified)	29	65*	107*	75*	9	-2	74*	21*	6	3	23	24	21
O=c1nc2c(-c3ccccc3F)n[nH]n2c2ccccc12	90*	90*	111*	85*	-8	-272	182*	26*	79*	92*	100*	93*	53*
COc1cccc(-n2cc(-c3ccc(F)cc3)[nH]c2=S)c1	10	77*	108*	67*	10	12	12	52*	22	20	7	3	5
OCC[C@@H]1C[C@H](O)[C@@H](O)[C@]2(OCc3cc(C(F)(F)F)ccc32)O1	nt	nt	nt	nt	4	4	nt	nt	nt	nt	nt	nt	nt
COc1ccc(N2CCN(C(=O)Cc3ccc(Br)cc3)CC2)cc1	-6	2	1	-3	19	-8	nt	nt	nt	nt	nt	nt	nt
c1ccc(Nc2nc(-c3ccccn3)cs2)cc1	38	60*	116*	-3	26	-16	53*	nt	60*	61*	88*	54*	76*
O=C(O)CCC(=O)c1ccc(C2CCCCCC2)cc1	nt	nt	nt	nt	1	2	nt	nt	nt	nt	nt	nt	nt
COCCCNc1nc(N)c([N+](=O)[O-])c(Nc2cc(OC)ccc2OC)n1	-4	-2	21	0	-3	24	nt	nt	nt	nt	nt	nt	nt
CN=c1sc(C(=O)Nc2cccc(Cl)c2)cc(=O)n1C	-13	2	3	-21	13	16	nt	nt	nt	nt	nt	nt	nt
CNC(=O)C[C@H]1C(=O)N(CCc2ccccc2)C[C@@H]1CSC	nt	nt	nt	nt	-6	12	nt	nt	nt	nt	nt	nt	nt
COc1ccc(Cc2nnc(NC(=O)c3ccc(F)cc3)s2)cc1OC	-3	4	0	-9	-14	8	nt	nt	nt	nt	nt	nt	nt
COc1ccccc1NC(=O)c1ccc2c(c1)OCO2	38	51*	129*	60*	-4	4	105*	28*	51*	48	84*	79*	60*
c1ccc(-c2noc(-c3cccc4ccccc34)n2)nc1	89*	90*	103*	96*	-11	-356	21	10	93*	95*	101*	90*	94*
Cn1c(=O)c2c(nc(N/N=C/c3ccc(OC(=O)c4ccco4)cc3)n2Cc2ccc(F)cc2)n(C)c1=O	0	4	8	6	19	-244	nt	nt	nt	nt	nt	nt	nt
COc1ccc(-c2cc(-c3ccccc3)n[nH]2)c(O)c1	66*	65*	125*	68*	12	-3	73*	17*	74*	72*	90*	28	72*
COc1cccc(C(=O)Nc2ccc3c(c2)OCO3)c1OC	33	37	103*	55*	-14	16	54*	70*	27	25	73*	73*	54*
Cc1ccc(OCC(=O)Nc2ccc3c(c2)OCO3)c(C)c1	-10	-10	8	-15	3	19	nt	nt	nt	nt	nt	nt	nt
O=C(Nc1nc2c(F)cccc2s1)c1ccco1	74*	76*	121*	81*	-7	-43	72*	49*	80*	77*	94*	84*	25
Cc1ccc2nc(NCc3ccccc3)[nH]c2c1	nt	nt	84*	nt	-3	15	55*	208*	nt	nt	nt	nt	nt
O=C(Nc1ccccc1)C(=O)c1c[nH]c2ccccc12	89*	97*	102*	93*	-5	2	129*	28*	86*	90*	100*	85*	38
O=C(Nc1ccc(Nc2ccccc2)cc1)c1ccc(Cl)cc1Cl	0	0	-7	-14	12	18	nt	nt	nt	nt	nt	nt	nt

Compound activity as filed in PubChem.
